Screens from PubChem.
Compounds with a hit are over-represented: about 5.5% of the library has one in this group of screens.
Gal4-VP16 FLuc: VP16 counterscreen qHTS for inhibitors of ROR gamma transcriptional activity | 310,000 tested, 3.5% active | Drosophila S2 Gal4-VP16 UAS-luciferase, luminescence, 20 h | Potency, µM (series often up to 53.6 µM), for the others: at the top dose activity, negative = inhibition, hits mostly inhibitors;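 further: Gal4-VP16 expression switched on by copper sulfate through the metallothionein promoter; potency means the concentration at half of the fitted maximal effect; on the % scale 0 is the no-effect control and ±100 the full control effect; nearly all actives have a fitted effect of over 50% in size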
MBNL1-CUG inh: qHTS Assay for Inhibitors of MBNL1-poly(CUG) RNA binding | TR-FRET MBNL1-His/biotin-(CUG)12 binding, 665/545 ratio | Potency, µM (highest dose often 57.5 µM), for the others: top-dose activity change, negative = inhibition, hits mostly inhibitors | 280,000 tested, 0.036% active; active means well fitted inhibition curve with a large enough effect in the signal ratio, with a control signal flat, not every such curve was filed as active; inconclusive means small, poorly fitted or top-dose-only effect, or effect the other way, or a change in a side signal; inactive means no such curve, though single readings can be large or run the other way; the % refers to the signal ratio; further: potency means the concentration at half of the fitted maximal effect; on the % scale 0 is the no-effect control and ±100 the full control effect
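TR-FRET readout: Ex 340 nm, 665/545 nm emission ratio, normalized to buffer-only (basal) and MBNL1-(CUG)12 controls. Complex of MBNL1-His with Biotin-(CUG)12, compounds 92 nM–58 uM, incubated 60 min at room temperature.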
CBFb RUNX1 block: qHTS Assay for Compounds Blocking the Interaction Between CBF-beta and RUNX1 for the Treatment of Acute Myeloid Leukemia; Potency, µM (top dose mostly 59.8 µM), without a hit: at the top dose activity, negative = inhibition, actives largely listed as inhibitors; AID 1477, 2009; Runt-related transcription factor 1 (Homo sapiens) + Core-binding factor subunit beta …; AlphaScreen CBFb-His/RUNX1-biotin binding, biochemical; 230,000 tested, under 10 active; further: % of control where 0% means no effect
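CBFb-His/RUNX1-biotin, 30 nM each, preincubated 20 min RT; compound 15 min RT; Ni + streptavidin beads 50 ng each, 90 min RT; AlphaScreen read.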
RORg inh: qHTS for inhibitors of ROR gamma transcriptional activity; Nuclear receptor ROR-gamma (Mus musculus), P51450; Drosophila S2 Gal4-RORgamma UAS-luciferase reporter, 20 h; Potency, µM (series often up to 53.6 µM), without a hit: at the highest dose activity change, negative = inhibition, usual class: inhibitors; 310,000 tested, 5.4% active; further: potency means the concentration at half of the fitted maximal effect; on the % scale 0 is the no-effect control and ±100 the full control effect; nearly all actives have a fitted effect of over 60% in size
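Stable Schneider cell line, Gal4 DNA-binding domain fused to ROR gamma, UAS-luciferase. Cmpd 1 hr RT → CuSO4 700 uM final → 20 hr RT → luciferase reagent 10 min → luminescence.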
Six1-Eya2 blk: qHTS Assay for Inhibitors of the Six1/Eya2 Interaction; 360,000 tested, 0.56% active; activity change, % (no concentration beside the values); AlphaScreen GST-Six1/His-Eya2 binding, biochemical; hits give low values; AID 651725, 2012; in the data active means activity change below about -65%; inconclusive means mostly about -30% to -63%; further: on the % scale 0 is the no-effect control and ±100 the full control effect
Target sequence (O00167 whole entry, looked up): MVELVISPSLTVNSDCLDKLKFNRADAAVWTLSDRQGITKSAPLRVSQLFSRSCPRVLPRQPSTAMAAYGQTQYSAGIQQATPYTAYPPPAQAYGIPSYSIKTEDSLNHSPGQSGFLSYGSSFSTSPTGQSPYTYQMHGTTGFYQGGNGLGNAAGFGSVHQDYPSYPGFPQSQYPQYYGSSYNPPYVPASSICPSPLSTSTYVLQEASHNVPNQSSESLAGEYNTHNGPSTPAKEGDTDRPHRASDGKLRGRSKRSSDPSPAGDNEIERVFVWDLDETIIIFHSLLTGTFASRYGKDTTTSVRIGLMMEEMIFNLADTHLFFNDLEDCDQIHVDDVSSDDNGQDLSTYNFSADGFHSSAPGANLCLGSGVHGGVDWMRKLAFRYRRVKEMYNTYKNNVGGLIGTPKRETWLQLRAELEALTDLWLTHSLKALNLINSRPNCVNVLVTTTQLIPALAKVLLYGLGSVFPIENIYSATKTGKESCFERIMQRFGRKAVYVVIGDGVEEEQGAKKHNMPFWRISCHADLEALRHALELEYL
Target sequence (Q15475 whole entry, looked up): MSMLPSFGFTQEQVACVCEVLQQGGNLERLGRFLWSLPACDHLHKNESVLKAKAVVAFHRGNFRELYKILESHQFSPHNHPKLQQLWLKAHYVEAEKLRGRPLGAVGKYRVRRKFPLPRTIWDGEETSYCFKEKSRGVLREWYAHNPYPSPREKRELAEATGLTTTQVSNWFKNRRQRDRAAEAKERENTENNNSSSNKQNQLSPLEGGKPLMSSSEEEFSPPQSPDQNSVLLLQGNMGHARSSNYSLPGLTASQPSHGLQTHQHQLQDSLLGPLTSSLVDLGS
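Six1/Eya2 binding was read as AlphaScreen signal after compounds were pinned into GST-Six1 plus His-tagged Eya2 (5X stock 250/500 nM) in pH 8.0 Tris/NaCl/TCEP buffer, beads added, then incubated 1 h, 37 C, dark.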
CtBP-E1A inh: qHTS Assay for Inhibitors of the CtBP/E1A Interaction. activity change, % (concentration not given with the values). AlphaScreen GST-E1A/His-CtBP binding, 1536-well; hits give low values. 340,000 tested, 0.49% active. CtBP / adenovirus E1A interaction (AlphaScreen); in the data active means activity change below about -65%; inconclusive means mostly about -30% to -63%; further: on the % scale 0 is the no-effect control and ±100 the full control effect
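AlphaScreen with 125 nM GST-E1A and 125 nM His-CtBP (5X stocks) in Tris pH 8.0, 300 mM NaCl, BSA, Tween 20, TCEP. Compounds preincubated 2 h at 37 deg C, then glutathione donor/nickel acceptor beads added for 1 h at 37 deg C in dark.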
Numbers without * were called inactive; ? = inconclusive; · = no result shown; [ ] = dose if it differs, or a comment. Unless noted, the call rests on the fitted dose curve; in most records, active means well fitted curve in the direction sought with a large enough effect; inconclusive means small, poorly fitted or top-dose-only effect, or another doubt; inactive means no such curve, though single readings can be large; an effect the other way counts as inactive or inconclusive.

SMILES	Gal4-VP16 FLuc	MBNL1-CUG inh	CBFb RUNX1 block	RORg inh	Six1-Eya2 blk	CtBP-E1A inh
S=C(Nc1ccccc1)Nc1ccc(Cl)cn1	-14%	?	11%	3%	-1	-1
Cc1ccc(OCCSc2ncnc3sc(C)c(C)c23)cc1C	-15%	-6%	4%	11µM*	-1	-7
COc1ccc(C)cc1Nc1n[n+](-c2ccccc2)c(-c2cc(OC)c(OC)cc2Br)s1	?	6%	·	10µM*	-13	12
COCC1CCCCN1C(=O)c1cc(COc2ccc3ncccc3c2)on1 (centres undefined)	7.1µM*	2%	·	-40%	6	·
Cc1nc(S/C(=C\c2ccc(OCc3ccccc3Cl)cc2)C(=O)O)n[nH]1	?	-9%	-3%	1µM*	-2	2
Cc1n[nH]c(=S)n1-c1ccccc1	-20%	·	11%	?	1	-8
CC(C)N1CCc2c(sc(NC(=S)NC(=O)c3ccccc3)c2C#N)C1	?	?	3%	?	17	-16
Cc1ccsc1/C=N/NC(=O)c1cccnc1	13µM*	21%	2%	?	5	-17
Cn1cccc1C(=O)N1CCC[C@@]2(CCN(c3ccccn3)C2)C1	-10%	·	·	-29%	·	·
COc1ccc(/C=N/NC(=S)Nc2ccccc2)cc1COc1cccc(C)c1C	0.71µM*	2%	5%	0.35µM*	1	-7
O=C(COc1ccc(Br)cc1)NNC(=S)NC(=O)c1ccccc1[N+](=O)[O-]	?	·	8%	?	-6	1
CC(=O)N(C)c1ccc(C(O)(C(F)(F)F)C(F)(F)F)cc1	-12%	-8%	1%	13µM*	1	-16
O=C(/C=C/c1cn(-c2ccccc2)nc1-c1cccnc1)c1ccco1	?	0%	-6%	6.3µM*	-5	-5
COc1ccc(NC(=O)C/C(C)=N/NC(=O)c2ccncc2)c([N+](=O)[O-])c1	-21%	·	-3%	13µM*	3	-25
O=C1COc2ccc(S(=O)(=O)N3CCCCCC3)cc2N1	11%	-1%	·	-10%	-2	·
CCOc1ccc(S(=O)(=O)Nc2cc(SCC(=O)O)c(O)c3ccccc23)cc1	?	?	·	10µM*	-13	·
CCc1cccc2c3c([nH]c12)[C@@](CC)(CC(=O)O)OCC3	-1%[17 µM]	·	-13%[21.7 µM]	-15%[16.9 µM]	·	·
CC(=O)c1c(OC(=O)c2ccc(C)cc2)c2ccccc2n1C	-1%[0.365 µM]	9%	13%	-32%	0	3
O=C(NC1=NCCS1)C12CC3CC(CC(C3)C1)C2	22µM*	-5%	-2%	7.1µM*	12	2
COC(=O)Cc1ccc(NC(=S)NNC(=O)C2CC2)cc1	-1%	-11%	9%	-23%	3	1
O=C1C(Cl)=C(Nc2ccc3cn[nH]c3c2)C(=O)c2ccccc21	?	?	?	7.1µM*	1	-26
CC1CN(CCCCN2C(=O)c3ccccc3C2=O)CC(C)O1 (centres undefined)	-13%	?	6%	-5%	1	7
NC(CCc1ccccc1)c1csc(Nc2ccc(C(=O)NCCCO)cn2)n1 (centres undefined)	·	·	·	·	?	-69*
NNC(=O)CSCc1ccc(Cl)cc1Cl	9%[10 µM]	?	3%	-16%	6	-15
CCc1ccc(C(O)c2ncc(-c3cccc(F)c3)[nH]2)cc1 (centres undefined)	·	·	·	·	-12	-5
SMILES	Gal4-VP16 FLuc	MBNL1-CUG inh	CBFb RUNX1 block	RORg inh	Six1-Eya2 blk	CtBP-E1A inh
COc1ccc(Cc2c(-c3cccc(Cl)c3)nc3c(C)cc(Br)cn23)c(C)c1	·	·	·	·	10	-6
Cc1cccc(N2CCN(C(=O)CN3CCOc4ccccc43)CC2C)c1 (centres undefined)	-2%	0%	-9%	12%	-23	0
N=c1n(CCN2CCOCC2)c2ccccc2n1CC(=O)c1ccc(Cl)c(Cl)c1	4µM*	-2%	-21%	?	17	0
COc1ccccc1-n1c(CNC(=O)c2cccs2)n[nH]c1=S	4%	-3%	3%	-23%	6	15
O=C(CSc1nnc(-c2cccc(F)c2)o1)Nc1nncs1	?	8%	-28%	13µM*	-12	0
COC(=O)c1ccc(-n2cc(-c3ccc(OC)cc3)[nH]c2=S)cc1	?	-1%	-10%	3.2µM*	-7	0
O=C(N/N=C/c1c[nH]c2ccc(Br)cc12)c1ccc2c(c1)OCO2	0%	-14%	12%	?	-15	-18
CC(=O)CC1=NC(C)(C)Cc2ccccc21	13%	·	-11%	14%	-23	-3
C=CCc1ccc(OCCn2cccc2C=O)c(OC)c1	0.56µM*	-5%	6%	0.63µM*	7	6
CN(C)C(CNC(=O)C1CCN(S(=O)(=O)c2cccc(Cl)c2Cl)CC1)c1ccccc1 (centres undefined)	-8%	-7%	·	33%	10	3
Cc1ccc(-n2cc(CNC(C)c3cnn(C)c3C)c(-c3ccc(F)cc3)n2)cc1 (centres undefined)	-29%	5%	9%	?	-11	-2
COc1ccc(-c2nc3cnc(N4CCOCC4)nc3n(CCC#N)c2=O)cc1	-4%	·	·	-12%	·	·
COc1ccc(-c2cn(-c3ccccc3)c(=S)[nH]2)cc1OC	11µM*	5%	·	5.6µM*	-9	-13
CC(=O)Nc1ccc2nc(NC(=O)c3ccc([N+](=O)[O-])o3)sc2c1	10µM*	?	·	?	-8	-5
Nc1c(Cl)cnn(-c2ccccc2)c1=O	·	·	·	·	4	-9
CC(C)Cn1c(-c2ccccc2F)n[nH]c1=S	10µM*	11%	7%	5.6µM*	11	1
NC(=S)N/N=C/c1ccc(C23CC4CC(CC(C4)C2)C3)cc1	2.8µM*	9%	·	0.45µM*	-2	-7
CN(C(=O)COc1cccc(C#N)c1)C1CCS(=O)(=O)C1 (centres undefined)	·	·	·	·	11	·
Cc1ccc(C)c(NC(=S)NNC(=O)c2ccco2)c1	-7%	3%	6%	2.2µM*	0	-2
